# Results from PubChem BioAssay AID1672 (Johns Hopkins Ion Channel Center, 2009).
# Hit rate of the full screen: of about 310,000 compounds, about 2,600 (0.84%) were called active. What follows is part of a selection rich in actives, with near analogues and random picks from the rest. Unmarked numbers belong to inactive results.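 Rule for the calls: active = fluorescence ratio B-score at or below minus 3 SD of library scores, with starting-brightness B-score within 2 SD (cut at about -4.2 in these data); inactive = the rest.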
# Target: Inward rectifier potassium channel 2 (Mus musculus) (UniProt P35561)
# Sequence (P35561 whole entry, looked up): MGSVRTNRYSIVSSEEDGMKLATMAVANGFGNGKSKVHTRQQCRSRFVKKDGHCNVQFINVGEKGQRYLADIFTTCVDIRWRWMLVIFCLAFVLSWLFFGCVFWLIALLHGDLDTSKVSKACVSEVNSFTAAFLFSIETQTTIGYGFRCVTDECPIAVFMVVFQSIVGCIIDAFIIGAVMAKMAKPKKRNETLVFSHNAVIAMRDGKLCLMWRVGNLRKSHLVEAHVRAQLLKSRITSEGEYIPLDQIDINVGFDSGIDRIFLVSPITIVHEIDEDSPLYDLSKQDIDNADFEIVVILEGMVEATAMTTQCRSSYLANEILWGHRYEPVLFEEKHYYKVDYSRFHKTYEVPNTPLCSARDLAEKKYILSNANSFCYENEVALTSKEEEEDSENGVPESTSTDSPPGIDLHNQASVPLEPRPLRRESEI
# Assay: inhibitors of mouse Kir2.1 inward-rectifier potassium channel (AID 1672);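 note: channel flux triggered by added potassium and thallium sulfate stimulus; B-score of peak minus minimum fluorescence over baseline after thallium stimulus; more negative B-score means stronger Kir2.1 block with less thallium influx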
# Settings: HEK293-Kir2.1, FluxOR thallium flux fluorescence; at 10 µM; stronger effect = lower value
row,SMILES,B-score
1,CN(C)S(=O)(=O)c1ccc(N2CCCC2)c(C(=O)Nc2ccc(Br)cc2F)c1,-0.29
2,Cc1ccc2nc(SCC(=O)Nc3cccc4ccccc34)nc(=O)n2c1,-0.81
3,O=C(c1ccc(NS(=O)(=O)c2ccc3[nH]c(=O)[nH]c3c2)cc1)N1CCCCC1,-0.24
4,O=C(CSc1nc2ccccc2c(=O)n1CCCO)N1CCc2ccccc21,0.73
5,CCN(CC)CCC(c1ccc2c(c1)OCO2)c1c(OC)cc(OC)c2c(-c3ccccc3)cc(=O)oc12 (stereo not drawn),-6.31 (active)
6,CN(N)c1nc(N2CCCC2)nc(N2CCCC2)n1,0.28
7,CCCCCCn1c(CN2CCCCC2)nc2c1c(=O)n(C)c(=O)n2C,-1.63
8,CCCCN1C(N)=NC[C@@H]1CC1CCCCC1,-1.04
9,CC(Oc1ccc(Br)cc1)C(=O)NCC(c1ccco1)N1CCCCC1 (stereo not drawn),-1.52
10,CCn1c(=N)n(CC(=O)c2cccc(OC)c2)c2ccccc21,-0.01
11,NC(N)=Nc1nc(-c2ccccc2)c2cc(Cl)ccc2n1,-10 (active)
12,CCCCOc1ccc(C(=O)NCc2ccncc2)cc1,0.24
13,Cc1cc(C)c(S(=O)(=O)c2ccc(F)cc2C)c(=O)[nH]1,0.31
14,CCCOc1ccc(Cn2ccnc2)cc1[N+](=O)[O-],-0.79
15,Cc1cccc(Nc2nc(NCCO)nc(N3CCCC3)n2)c1,0.27
16,COc1cc(OC)c2ccc(=O)oc2c1C(CCN1CCN(c2ccccc2)CC1)c1ccc2c(c1)OCO2 (stereo not drawn),-0.17
17,c1ccc(C2CNCc3c2ccc2ccccc32)cc1 (stereo not drawn),-11.2 (active)
18,COc1cc(N)c(Cl)cc1C(=O)OCC(=O)c1ccc2c(c1)NC(=O)CO2,0.6
19,COCOc1cc(O)c(C(=O)/C=C/c2ccc(OCOC)c(OCOC)c2)c(OCOC)c1,1.19
20,O=C(Nc1ccc(-c2cscn2)cc1)C1CCCN(Cc2ccc(CO)o2)C1 (stereo not drawn),-0.77
21,CC1CN(C(=O)CCC(=O)NCc2cccnc2)c2ccccc2O1 (stereo not drawn),-0.67
22,Cc1nnc(SCc2ccc(C(=O)c3ccc(Cl)cc3)o2)n1-c1ccccc1,-6.19 (active)
23,COc1ccccc1C(CNC(=O)c1cccc(NS(=O)(=O)c2ccc(Br)cc2)c1)N(C)C (stereo not drawn),-1.8
24,O=C(CSc1nnc(-c2cnccn2)n1Cc1ccco1)c1ccc(Cl)c(Cl)c1,0.04
25,CC1COc2ccccc2N1C(=O)c1cccnc1Cl (stereo not drawn),-0.04

row,SMILES,B-score
1,CC12CN(Cc3ccccc3)CC(C)(CN(Cc3ccccc3)C1)C2=NO,-8.19 (active)
2,COc1ccc(N2CC(NS(=O)(=O)c3ccc4ccccc4c3)CC2=O)cc1 (stereo not drawn),0.13
3,O=C(c1ccc(Cl)s1)N(Cc1nnc(-c2ccccc2Cl)o1)C1CC1,1.76
4,CC(=O)N1C(C)c2ccccc2C(C)(C)CC12CCCCC2 (stereo not drawn),-6.43 (active)
5,C=CCOc1cccc(C2C(C(=O)c3ccc(C)o3)=C(O)C(=O)N2c2nnc(C)s2)c1 (stereo not drawn),-2.11
6,CC(=O)Nc1ccc(SCC(=O)Nc2ccccc2Oc2ccccc2)cc1,-6.89 (active)
7,Cc1cc2oc(=O)cc(CN3CCN(Cc4ccccc4)CC3)c2cc1C,-2.25
8,CCn1c2ccccc2c2cc(NC(=O)C/C(C)=N/NC(=O)c3ccccc3N)ccc21,1.9
9,O=C(NCCc1c[nH]c2ccccc12)C1CCN(Cc2ccc(Br)cc2)CC1,-5.88 (active)
10,CCc1nc(SCC(=O)NNC(=O)c2ccc(C)cc2)c2ccccc2n1,-1.13
11,CCCCN(C(=O)c1ccc(S(=O)(=O)N2CCOCC2)cc1)C1CCS(=O)(=O)C1 (stereo not drawn),-1.08
12,Cc1ccn2c(=O)c(NC(=O)c3cccc4ccccc34)c(C)nc2c1,-0.25
13,Cc1ccc(NC(=O)COc2coc(CN3CCc4ccccc4C3)cc2=O)cc1Cl,-0.37
14,COc1ccc(C(C#N)(CC(=O)O)c2cnccn2)cc1OC (stereo not drawn),-2.49
15,C/C=C(/C)C(=O)OC1Cc2c(ccc3ccc(=O)oc23)OC1(C)C (stereo not drawn),-6.49 (active)
16,O=C(NCC(c1ccco1)N1CCc2ccccc21)c1cccc(F)c1 (stereo not drawn),-0.73
17,CN1CCN(CCCCOc2cccc3ccccc23)CC1,-1.84
18,COc1ccc(-c2cc(C(=O)N/N=C/c3cccnc3)c3ccccc3n2)c(OC)c1,0.47
19,COc1ccc(NC(=O)CN(C)C(=O)/C=C/c2cn(Cc3ccccc3)nc2-c2cccnc2)cc1,0.01
20,Cc1ccc2nc(SCC(=O)N3CCN(c4ccccc4)CC3)nc(=O)n2c1,-0.66
21,CC(Oc1ccc(F)cc1)C(=O)Nc1ccccc1C(=O)NC1CC1 (stereo not drawn),-5.66 (active)
22,Cc1ccc(S(=O)(=O)CCC(=O)Nc2nnc(CC(C)C)s2)cc1,0.9
23,COc1cccc(CN(C)CC(=O)Nc2sc3c(c2C#N)CCC3)c1,1.34
24,COc1ccc(/C=N/NC(=O)c2cc(-c3cccc(C)c3)nc3ccccc23)cc1O,-0.5
25,COC(=O)c1ccc(NC(=O)c2ccccc2NS(=O)(=O)c2ccccc2)cc1,-0.07

row,SMILES,B-score
1,C(=C\c1ccccc1)/CSc1nnc(-c2cccnc2)n1Cc1ccco1,-6.26 (active)
2,Cc1ccc(C(=O)C(C)OC(=O)Cc2n[nH]c(=O)c3ccccc23)cc1C (stereo not drawn),-0.94
3,COc1ccc(N2CCN(C(=O)COC(=O)c3cccc(S(=O)(=O)Nc4ccccc4OC)c3)CC2)cc1,0.61
4,CCN(CC(=O)Nc1ccc(NC(C)=O)cc1)C(=O)C1CC(=O)N(Cc2ccc(C)cc2)C1 (stereo not drawn),1.85
5,CCOc1ccc(C(c2c(C)[nH][nH]c2=O)c2c(C)[nH][nH]c2=O)cc1OCC,-0.06
6,COc1cc(NC(=O)c2cccnc2SC)cc(OC)c1,-1.22
7,COc1ccccc1N1CCN(c2nc(C)cc(=O)[nH]2)CC1,0.62
8,CCN(CC)c1ccc(S(=O)(=O)N2CCCCC2)cc1NC(=O)C1=COCCO1,1.68
9,COc1ccccc1-c1n[nH]c2c1[C@H](C)CC[C@H]2C(C)C,-5.83 (active)
10,C=CCC1(C(=O)N(C)Cc2ccccc2)CCN(C(=O)OC(C)(C)C)CC1,0.59
11,Cc1ccc(-c2cc(C(=O)NC3CCN(Cc4ccccc4)CC3)c3ccccc3n2)cc1,0
12,CC(NC(=O)CNC(=O)Cc1cccc2ccccc12)c1ccc(S(N)(=O)=O)cc1 (stereo not drawn),1.18
13,Cc1ccc(C(C)C)cc1OCCN1CCCC1,-1.08
14,CCn1c(COc2cccc(OC)c2)nnc1SCC(=O)N1CCOCC1,0.86
15,Cc1cc(NC(=O)C(C)SCC(=O)Nc2ccccc2N2CCCCC2)no1 (stereo not drawn),-4.17
16,O=C(NCC1CC1)c1onc(CSc2ccccc2)c1C(=O)NCC1CC1,-0.33
17,COc1cccc(CN(C)C(=O)CC23CC4CC(CC(C4)C2)C3)c1OC,0.01
18,O=C1c2ccccc2C(=O)c2c1cccc2N1CCN(C/C=C/c2ccccc2)CC1,1.06
19,Cn1cccc1-c1nc2ccccc2n1C,-0.13
20,COc1ccc(CNC(=O)Cc2ccc(-c3ccccc3)cc2)cc1OC,0.77
21,Cc1ccc(NC(=S)N(CCN2CCCCC2)Cc2ccco2)cc1C,-0.41
22,CC1=C/C(=N\OS(=O)(=O)c2ccccc2)C=CC1=O,-8.49 (active)
23,C=CCSc1nnc2c(n1)-c1cccc3cccc-2c13,1.16
24,Nc1ccccc1SC(C[N+](=O)[O-])c1ccccc1 (stereo not drawn),-7.5 (active)
25,COc1ccc(NC(=O)CSc2nnc(-c3cccs3)n2Cc2ccco2)cc1OC,0.49

row,SMILES,B-score
1,CC1(C)Oc2ccc3ccc(=O)oc3c2/C(=N/O)C1=O,-3.77
2,Cc1ccc(OCc2nc3ccccc3n2C)cc1,-0.43
3,CCc1ccc(-c2nn(-c3ccccc3)cc2CSC(=N)N)cc1,-10.6 (active)
4,COc1cccc(CNCc2ccc3c(c2)OCO3)c1,0.44
5,COc1ccccc1CCC(=O)OCC(=O)N1CCN(S(=O)(=O)c2ccc(C)cc2C)CC1,-0.28
6,COc1ccccc1CN(C)C(=O)C1(c2ccc(Cl)cc2)CC1,-7.43 (active)
7,COc1ccc(Cl)cc1NC(=O)CN1CCN(C(=O)N2CCOCC2)CC1,-2.11
8,O=C(O)CN1CCN(C(c2ccccc2)c2ccccc2)CC1,0.58
9,Cc1ccc(SCCN2C(=O)NC(C)(C)C2=O)cc1,0.51
10,Cc1c(C)n2c(SCC(=O)NC3CCCC3)nnc2[nH]c1=O,0.79
11,Cc1ccc(-c2nc(CSCC(=O)NC3CCN(Cc4ccccc4)CC3)c(C)o2)cc1,-4.77 (active)
12,O=C(Nc1ccccc1Cl)Nn1cnnc1,1.92
13,c1ccc2cc(OCCN3CCCC3)ccc2c1,1.22
14,Brc1cnc2ccccc2c1N1CCCCC1,0.77
15,CN(Cc1nc2ccccc2s1)C(=O)c1ccc(F)cc1,1.03
16,CC12CCC(=O)N1C(C(=O)NCCN1C(=O)S/C(=C\c3ccccc3F)C1=O)CS2 (stereo not drawn),1.85
17,Cc1cc2oc3ccc(NCCC4CCCN4C)cc3c(=O)c2cc1C (stereo not drawn),-7.66 (active)
18,CCc1ccc(C(=O)NNC(=O)C2CCN(c3ncnc4sc(C)c(C)c34)CC2)cc1,-1.35
19,O=C(c1ccc(OC2CCN(C/C=C/c3ccc(F)cc3)CC2)cc1)N1CCCCC1,-2.2
20,COc1ccc(-c2nnc(SCC(=O)Nc3cccnc3Cl)n2C)cc1,-1.29
21,Cc1ccc(NC(=O)CSc2nc(=O)n(CCN(C)C)c3c2CCCC3)c(C)c1,-0.41
22,C[C@@H](NC(=O)OC(C)(C)C)c1nnc(S(=O)(=O)Cc2ccccc2)o1,-6.48 (active)
23,CC(CCc1ccc(O)cc1)NCc1ccc(Cl)cc1Cl (stereo not drawn),-1.22
